PubChem BioAssay (NCATS)
Records with an inconclusive call do not appear. Calls of active or inactive are those of the source. Calls come from the whole dose curve; as a rule, active = well fitted inhibition curve with a large enough effect; inconclusive = small, poorly fitted or top-dose-only effect; inactive = flat fitted curve, though single readings scatter.

Columns and labels:
[1] = qHTS profiling for inhibitors of Plasmodium falciparum proliferation (AID 504749);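 note: 0% = DMSO vehicle and full inhibition = artemisinin control; nearly all actives have a fitted effect of over 60% in size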; settings: P. falciparum in erythrocytes, SYBR Green DNA, 72 h
In short: (§1)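 Infected RBCs, 0.3% parasitemia/2.5% Hct final; cpd 72 h, 37 C, 5% CO2; lysis buffer with saponin/triton/SYBR Green I, o/n RT dark; FI 485/535; norm. to artemisinin (0.29 uM) and DMSO.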

[2] = system: 3D7; assay: as above; settings: P. falciparum in erythrocytes, SYBR Green DNA, 72 h; series mostly up to 28.7 µM
In short: as §1

[3] = system: 7G8; assay: as above; settings: P. falciparum in erythrocytes, SYBR Green DNA, 72 h; series mostly up to 28.7 µM
In short: as §1

[4] = system: AA1029; assay: as above; settings: P. falciparum in erythrocytes, SYBR Green DNA, 72 h; series mostly up to 28.7 µM
In short: as §1

[5] = system: AS120; assay: as above; settings: P. falciparum in erythrocytes, SYBR Green DNA, 72 h; series mostly up to 28.7 µM
In short: as §1

[6] = system: ATS189; assay: as above; settings: P. falciparum in erythrocytes, SYBR Green DNA, 72 h; series mostly up to 28.7 µM
In short: as §1

[7] = system: ATS95; assay: as above; settings: P. falciparum in erythrocytes, SYBR Green DNA, 72 h; series mostly up to 28.7 µM
In short: as §1

[8] = system: C2A; assay: as above; settings: P. falciparum in erythrocytes, SYBR Green DNA, 72 h; series mostly up to 28.7 µM
In short: as §1

[9] = system: CP185; assay: as above; settings: P. falciparum in erythrocytes, SYBR Green DNA, 72 h; series mostly up to 28.7 µM
In short: as §1

[10] = system: CP191; assay: as above; settings: P. falciparum in erythrocytes, SYBR Green DNA, 72 h; series mostly up to 28.7 µM
In short: as §1

[11] = system: CP192; assay: as above; settings: P. falciparum in erythrocytes, SYBR Green DNA, 72 h; series mostly up to 28.7 µM
In short: as §1

[12] = system: CP194; assay: as above; settings: P. falciparum in erythrocytes, SYBR Green DNA, 72 h; series mostly up to 28.7 µM
In short: as §1

[13] = system: CP201; assay: as above; settings: P. falciparum in erythrocytes, SYBR Green DNA, 72 h; series mostly up to 28.7 µM
In short: as §1

[14] = system: CP203; assay: as above; settings: P. falciparum in erythrocytes, SYBR Green DNA, 72 h; series mostly up to 28.7 µM
In short: as §1

[15] = system: CP211; assay: as above; settings: P. falciparum in erythrocytes, SYBR Green DNA, 72 h; series mostly up to 28.7 µM
In short: as §1

[16] = system: CP215; assay: as above; settings: P. falciparum in erythrocytes, SYBR Green DNA, 72 h; series mostly up to 28.7 µM
In short: as §1

[17] = system: CP217; assay: as above; settings: P. falciparum in erythrocytes, SYBR Green DNA, 72 h; series mostly up to 28.7 µM
In short: as §1

[18] = system: CP237; assay: as above; settings: P. falciparum in erythrocytes, SYBR Green DNA, 72 h; series mostly up to 28.7 µM
In short: as §1

[19] = system: CP238; assay: as above; settings: P. falciparum in erythrocytes, SYBR Green DNA, 72 h; series mostly up to 28.7 µM
In short: as §1

[20] = at 28.7 µM (top of the series), parasite line A
[21] = at 28.7 µM (top of the series), parasite line B

CCCCN=C(N)N=C(N)N
inactive: activity, negative = inhibition [1, 20] -1.88% | activity, negative = inhibition [1, 21] 0.415% | Potency [2] | Potency [3] | Potency [4] | Potency [5] | Potency [6] | Potency [7] | Potency [8] | Potency [9] | Potency [10] | Potency [11] | Potency [12] | Potency [13] | Potency [14] | Potency [15] | Potency [16] | Potency [17] | Potency [18] | Potency [19]

CC(=O)Nc1ccc(S(=O)(=O)Nc2ccc([N+](=O)[O-])cc2)cc1
inactive: activity, negative = inhibition [1, 20] -0.674% | activity, negative = inhibition [1, 21] 0.755% | Potency [2] | Potency [3] | Potency [4] | Potency [5] | Potency [6] | Potency [7] | Potency [8] | Potency [9] | Potency [10] | Potency [11] | Potency [12] | Potency [13] | Potency [14] | Potency [15] | Potency [16] | Potency [17] | Potency [18] | Potency [19]

COc1cc(C(=O)N2CCCCCCC2)cc(OC)c1OC
inactive: activity, negative = inhibition [1, 20] 22.3% | activity, negative = inhibition [1, 21] 22.7% | Potency [2] | Potency [3] | Potency [4] | Potency [5] | Potency [6] | Potency [7] | Potency [8] | Potency [9] | Potency [10] | Potency [11] | Potency [12] | Potency [13] | Potency [14] | Potency [15] | Potency [16] | Potency [17] | Potency [18] | Potency [19]

COc1cc(C(=O)NCc2ccc(OCCN(C)C)cc2)cc(OC)c1OC
inactive: activity, negative = inhibition ([1]; at 12.8 µM (top of the series), parasite line A) -2.54% | activity, negative = inhibition ([1]; at 12.8 µM (top of the series), parasite line B) -4.52% | Potency [2] | Potency [3] | Potency [4] | Potency [5] | Potency [6] | Potency [7] | Potency [8] | Potency [9] | Potency [10] | Potency [11] | Potency [12] | Potency [13] | Potency [14] | Potency [15] | Potency [16] | Potency [17] | Potency [18] | Potency [19]

CC(=O)Nc1ncc([N+](=O)[O-])s1
inactive: activity, negative = inhibition [1, 20] 11.2% | activity, negative = inhibition [1, 21] 9.19% | Potency [2] | Potency [3] | Potency [4] | Potency [5] | Potency [6] | Potency [7] | Potency [8] | Potency [9] | Potency [10] | Potency [11] | Potency [12] | Potency [13] | Potency [14] | Potency [15] | Potency [16] | Potency [17] | Potency [18] | Potency [19]

C#C[C@]1(O)CC[C@H]2[C@@H]3CCC4=Cc5oncc5C[C@]4(C)[C@H]3CC[C@@]21C
inactive: activity, negative = inhibition [1, 20] -28.2% | activity, negative = inhibition [1, 21] -11.7% | Potency [2] | Potency [3] | Potency [4] | Potency [5] | Potency [6] | Potency [7] | Potency [8] | Potency [9] | Potency [10] | Potency [11] | Potency [12] | Potency [13] | Potency [14] | Potency [15] | Potency [16] | Potency [17] | Potency [18] | Potency [19]

CC(C)Cc1ccc(CC(=O)O)cc1
inactive: activity, negative = inhibition [1, 20] 5.78% | activity, negative = inhibition [1, 21] 6.05% | Potency [2] | Potency [3] | Potency [4] | Potency [5] | Potency [6] | Potency [7] | Potency [8] | Potency [9] | Potency [10] | Potency [11] | Potency [12] | Potency [13] | Potency [14] | Potency [15] | Potency [16] | Potency [17] | Potency [18] | Potency [19]

OC1C(O)C(O)C(O)C(O)C1O (stereo not given)
inactive: activity, negative = inhibition [1, 20] 1.75% | activity, negative = inhibition [1, 21] 14.4% | Potency [2] | Potency [3] | Potency [4] | Potency [5] | Potency [6] | Potency [7] | Potency [8] | Potency [9] | Potency [10] | Potency [11] | Potency [12] | Potency [13] | Potency [14] | Potency [15] | Potency [16] | Potency [17] | Potency [18] | Potency [19]

CCC1Nc2cc(Cl)c(S(N)(=O)=O)cc2S(=O)(=O)N1 (stereo not given)
inactive: activity, negative = inhibition [1, 20] 11% | activity, negative = inhibition [1, 21] 6.74% | Potency [2] | Potency [3] | Potency [4] | Potency [5] | Potency [6] | Potency [7] | Potency [8] | Potency [9] | Potency [10] | Potency [11] | Potency [12] | Potency [13] | Potency [14] | Potency [15] | Potency [16] | Potency [17] | Potency [18] | Potency [19]

CCCCCCCCCCCCCCCC(=O)O
inactive: activity, negative = inhibition [1, 20] -0.389% | activity, negative = inhibition [1, 21] 7.62% | Potency [2] | Potency [3] | Potency [4] | Potency [5] | Potency [6] | Potency [7] | Potency [8] | Potency [9] | Potency [10] | Potency [11] | Potency [12] | Potency [13] | Potency [14] | Potency [15] | Potency [16] | Potency [17] | Potency [18] | Potency [19]

CC(C)CCCC(C)N (stereo not given)
inactive: activity, negative = inhibition [1, 20] 13% | activity, negative = inhibition [1, 21] -1.67% | Potency [2] | Potency [3] | Potency [4] | Potency [5] | Potency [6] | Potency [7] | Potency [8] | Potency [9] | Potency [10] | Potency [11] | Potency [12] | Potency [13] | Potency [14] | Potency [15] | Potency [16] | Potency [17] | Potency [18] | Potency [19]

FC(F)(F)C(F)(F)C(F)(F)C(F)(F)C(F)(F)C(F)(F)C(F)(F)C(F)(F)Br
inactive: activity, negative = inhibition [1, 20] 2.77% | activity, negative = inhibition [1, 21] -1.15% | Potency [2] | Potency [3] | Potency [4] | Potency [5] | Potency [6] | Potency [7] | Potency [8] | Potency [9] | Potency [10] | Potency [11] | Potency [12] | Potency [13] | Potency [14] | Potency [15] | Potency [16] | Potency [17] | Potency [18] | Potency [19]
